Results on 61 compounds are retold here after the antibiotic and cytotoxicity screens of Wong et al. (2023).

Structures are written as SMILES. Out of some 39,000 compounds screened, about 1,500 (3.8%) were called active. The sample holds actives, similar compounds and a random draw of the others, so the mix is not that of the screen.

The test system of this experiment is HSkMC (human skeletal muscle cells). Nature of the experiment: cytotoxicity call (relative viability < 0.9). The note with it: 10 µM.
As to `CC(C)[Si]1(C(C)C)OCc2cc(-c3ccc(-c4ccc(Cl)c(Cl)c4)o3)nc(-c3ccccc3)c21`, the cytotoxicity call is “inactive”.
The entry for `C[C@H](CO)N1C[C@H](C)[C@H](CN(C)Cc2ccc(Cl)c(Cl)c2)Oc2ccc(NS(=O)(=O)c3ccc(Cl)cc3)cc2CC1=O` is “active”.
Turning to `CCc1cc(=O)oc2c(C)c(O[C@@H]3O[C@H](CO)[C@@H](O)[C@H](O)[C@H]3O)ccc12`, the cytotoxicity call was “active”.
On to `C[C@@H]1CN([C@H](C)CO)C(=O)c2cc(NS(=O)(=O)c3cccs3)ccc2O[C@@H](C)CCCCO[C@@H]1CN(C)S(C)(=O)=O`, for which the cytotoxicity call is “inactive”.
For `C[C@H](CO)N1C[C@H](C)[C@H](CN(C)Cc2ccc(-c3ccccc3)cc2)Oc2ccc(NS(=O)(=O)c3ccc(F)cc3)cc2CC1=O`, the cytotoxicity call was “active”.
Take `C[C@@H]1CN([C@H](C)CO)C(=O)c2cc(NC(=O)Nc3ccc(F)cc3)ccc2O[C@@H](C)CCCCO[C@@H]1CN(C)C(=O)NC1CCCCC1`: the cytotoxicity call is “inactive”.
The same measure for `C[C@@H]1CN([C@H](C)CO)C(=O)c2cc(NS(=O)(=O)c3ccc(Cl)cc3)ccc2O[C@@H]1CN(C)Cc1ccc(-c2ccccc2)cc1`: “active”.
On to `C=CCC[C@H](Cc1ccc(F)cc1)C(=O)OC[C@@H](NC(=O)[C@H](CC=C)CC(=O)N(CCO)Cc1ccccc1)c1ccccc1`, for which the cytotoxicity call was “inactive”.
Consider `C[C@@H]1CCCCO[C@H](CN(C)C(=O)Nc2ccccc2)[C@H](C)CN([C@@H](C)CO)C(=O)c2cc(NS(=O)(=O)c3ccccc3)ccc2O1`, for which the cytotoxicity call was “inactive”.
On to `CN1C(=O)c2cc(NC(=O)Nc3cccc(C#N)c3)ccc2OC[C@H]2O[C@@H](CC(=O)Nc3ccc4c(c3)CCC4)CC[C@@H]21`, for which the cytotoxicity call was “inactive”.
As to `COc1ccc(NC(=O)Nc2ccc3c(c2)C(=O)N([C@H](C)CO)C[C@@H](C)[C@@H](CN(C)Cc2ccc(C(F)(F)F)cc2)O3)cc1`, the cytotoxicity call was “inactive”.
The same measure for `COc1ccc(S(=O)(=O)Nc2ccc3c(c2)C(=O)N([C@@H](C)CO)C[C@@H](C)[C@@H](CN(C)Cc2ccncc2)O3)cc1`: “inactive”; for `COc1ccc(-c2cnc3c(c2)C(=O)N([C@H](C)CO)C[C@@H](C)[C@H](CN(C)C(=O)Cc2cccnc2)O3)cc1`: “inactive”.
Turning to `C[C@H]1CN([C@@H](C)CO)C(=O)Cc2cc(NC(=O)CCC(F)(F)F)ccc2O[C@H]1CN(C)S(=O)(=O)c1cccs1`, the cytotoxicity call was “inactive”.
The same measure for `C[C@@H]1CN([C@H](C)CO)C(=O)c2cc(NC(=O)Nc3ccc(C(F)(F)F)cc3)ccc2O[C@H]1CN(C)Cc1ccc(Oc2ccccc2)cc1`: “inactive”; for `Nc1nnc(CC(=O)O)[nH]1`: “inactive”.
As for `C[C@H](CO)N1C[C@H](C)[C@H](CN(C)Cc2ccc(C(F)(F)F)cc2)Oc2c(NS(=O)(=O)c3ccc(Cl)cc3)cccc2C1=O`, the cytotoxicity call is “active”.
`C[C@@H]1CN([C@H](C)CO)C(=O)Cc2cc(NS(=O)(=O)c3cccs3)ccc2O[C@H]1CN(C)Cc1ccc(-c2ccccc2)cc1`: the cytotoxicity call is “inactive”.
For the compound `C[C@H]1CN([C@@H](C)CO)C(=O)c2cc(NC(=O)Nc3ccc4c(c3)OCO4)ccc2O[C@@H]1CN(C)Cc1ccc(C(F)(F)F)cc1`, the cytotoxicity call is “inactive”.
The entry for `C[C@H](CO)N1C[C@H](C)[C@H](CN(C)S(=O)(=O)c2cn(C)cn2)OCCCC[C@H](C)Oc2ccc(NC(=O)Nc3ccc(C(F)(F)F)cc3)cc2C1=O` is “inactive”; for `C[C@H](CO)N1C[C@H](C)[C@@H](CN(C)Cc2cccc(C(=O)Nc3ccccc3N)c2)OCc2ccccc2-c2c(n(C)c3ccccc23)C1=O` it is “inactive”; for `COc1ccc(S(=O)(=O)Nc2ccc3c(c2)CC(=O)N([C@H](C)CO)C[C@@H](C)[C@H](CN(C)Cc2ccc(Cl)c(Cl)c2)O3)cc1` it is “inactive”.
The same measure for `Cn1ncc2c1CCCC2=O`: “inactive”.
The entry for `C[C@@H]1CN([C@H](C)CO)C(=O)c2cccc(NC(=O)c3ccncc3)c2O[C@H]1CN(C)S(=O)(=O)c1ccccc1` is “inactive”.
In the case of `COc1ccc(S(=O)(=O)N(C)C[C@H]2Oc3c(NC(=O)NC(C)C)cccc3C(=O)N([C@H](C)CO)C[C@H]2C)cc1`, the cytotoxicity call was “inactive”.
The entry for `C[C@H]1CN([C@@H](C)CO)C(=O)c2cccc(NC(=O)Nc3ccccc3)c2O[C@@H]1CN(C)Cc1ccc(C(F)(F)F)cc1` is “active”; for `C[C@@H]1CN([C@H](C)CO)C(=O)Cc2cc(NS(=O)(=O)c3cn(C)cn3)ccc2O[C@H]1CN(C)S(=O)(=O)c1ccc(F)cc1` it is “inactive”; for `O=C([O-])C(O)C(O)C(O)C(O)CO.[Na+]` (stereo unspecified) it is “inactive”.
The same measure for `C[C@H](CO)N1C[C@H](C)[C@H](CN(C)Cc2ccc(-c3ccccc3)cc2)OCc2ccccc2-c2c(n(C)c3ccccc23)C1=O`: “active”.
As to `C[C@H](CO)N1C[C@H](C)[C@@H](CN(C)C(=O)Nc2ccc(F)cc2)OCCCC[C@H](C)Oc2ccc(NC(=O)Cc3ccccc3)cc2C1=O`, the cytotoxicity call is “inactive”.
With `C[C@@H]1CN([C@H](C)CO)C(=O)c2cc(NC(=O)Nc3ccc(C(F)(F)F)cc3)ccc2O[C@H]1CN(C)Cc1ccc(C(F)(F)F)cc1`, the cytotoxicity call was “active”.
The same measure for `C[C@@H]1CN([C@H](C)CO)C(=O)c2cc(NS(=O)(=O)c3ccc(Cl)cc3)ccc2O[C@@H](C)CCCCO[C@@H]1CN(C)Cc1ccc(C(F)(F)F)cc1`: “inactive”; for `C[C@H]1CCCCO[C@@H](CN(C)Cc2ccc(C(F)(F)F)cc2)[C@@H](C)CN([C@@H](C)CO)C(=O)c2cc(NS(=O)(=O)c3ccc(Cl)cc3)ccc2O1`: “inactive”; for `Cc1ccc(S(=O)(=O)Nc2ccc3c(c2)C(=O)N([C@H](C)CO)C[C@H](C)[C@@H](CN(C)C(=O)Nc2ccc(F)cc2)OCCCC[C@H](C)O3)cc1`: “inactive”.
For `Cc1noc(C)c1NC(=O)Nc1ccc2c(c1)C(=O)N([C@H](C)CO)C[C@H](C)[C@H](CN(C)Cc1ccncc1)OCCCC[C@@H](C)O2`, the cytotoxicity call was “inactive”.
In the case of `C[C@H]1CN([C@@H](C)CO)C(=O)c2cc(NC(=O)Nc3ccc(C(F)(F)F)cc3)ccc2O[C@@H]1CN(C)Cc1ccncc1`, the cytotoxicity call is “inactive”.
Consider `C[C@@H]1CN([C@@H](C)CO)C(=O)Cc2cc(NS(=O)(=O)c3ccc(Cl)cc3)ccc2O[C@@H]1CN(C)S(C)(=O)=O`, for which the cytotoxicity call was “inactive”.
For the compound `O=C(c1ccccc1Cl)c1cccnc1-c1nnn(Cc2cc(C(F)(F)F)cc(C(F)(F)F)c2)c1-c1ccncc1`, the cytotoxicity call is “active”.
For the compound `CC(C)NC(=O)Nc1ccc2c(c1)C(=O)N(C)[C@H]1CC[C@@H](CC(=O)NCc3ccc(F)cc3)O[C@@H]1CO2`, the cytotoxicity call was “inactive”.
For the compound `COc1ccc(S(=O)(=O)Nc2ccccc2CN(C)C/C=C/c2ccc(Cl)cc2)cc1.O=P(=O)OO`, the cytotoxicity call is “inactive”.
`COc1c(C)cnc2c1c(=O)n(CC(N)=O)c(=O)n2C`: the cytotoxicity call was “inactive”.
The same measure for `CO[C@@H]1CN(C)C(=O)c2cc(NS(=O)(=O)c3cn(C)cn3)ccc2OC[C@@H](C)N(CCC(F)(F)F)C[C@H]1C`: “inactive”.
The same measure for `C[C@@H]1CCCCO[C@@H](CN(C)S(=O)(=O)c2ccc(F)cc2)[C@H](C)CN([C@H](C)CO)C(=O)c2cc(NS(=O)(=O)c3ccc(Cl)cc3)ccc2O1`: “inactive”.
The same measure for `Nc1ccc2cc3ccc(N)cc3nc2c1.O=S(=O)(O)O`: “active”; for `C[C@@H]1CCCCO[C@H](CN(C)S(=O)(=O)c2cccs2)[C@@H](C)CN([C@H](C)CO)C(=O)c2cc(NC(=O)Nc3ccc(C(F)(F)F)cc3)ccc2O1`: “inactive”.
In the case of `CN(C)C/C=C/C(=O)Nc1ccc(C(=O)Nc2cccc(Nc3ncc(Cl)c(-c4c[nH]c5ccccc45)n3)c2)cc1`, the cytotoxicity call is “active”.
Consider `Cc1noc(C)c1NC(=O)N(C)C[C@H]1OCCCC[C@@H](C)Oc2ccc(NC(=O)c3ccccc3)cc2C(=O)N([C@@H](C)CO)C[C@H]1C`, for which the cytotoxicity call is “inactive”.
The same measure for `O=C(C[C@H]1C[C@H]2c3cc(NC(=O)c4ccc5c(c4)OCO5)ccc3O[C@H]2[C@@H](CO)O1)NCc1ccc(Oc2ccccc2)cc1`: “inactive”.
The entry for `CC(C)NC(=O)Nc1ccc2c(c1)CC(=O)N([C@@H](C)CO)C[C@@H](C)[C@@H](CN(C)Cc1ccc(Oc3ccccc3)cc1)O2` is “inactive”.
For `C[C@H](CO)N1C[C@H](C)[C@H](CN(C)C(=O)Nc2ccc(F)cc2)Oc2ccc(NC(=O)Nc3cccc4ccccc34)cc2C1=O`, the cytotoxicity call was “inactive”.
The same measure for `CCn1nnc2c(=S)nc[nH]c21`: “inactive”.
The same measure for `C[C@@H]1CCCCO[C@H](CN(C)C(=O)Cc2ccccc2)[C@H](C)CN([C@H](C)CO)C(=O)c2cc(NS(=O)(=O)c3ccc(Cl)cc3)ccc2O1`: “inactive”; for `COc1ccc(NC(=O)Nc2ccc3c(c2)C(=O)N([C@@H](C)CO)C[C@H](C)[C@H](CN(C)Cc2ccc(C(F)(F)F)cc2)OCCCC[C@@H](C)O3)cc1`: “inactive”.
The entry for `C[C@@H]1CN([C@H](C)CO)C(=O)Cc2cc(NS(=O)(=O)c3ccccc3)ccc2O[C@@H]1CN(C)Cc1ccc(-c2ccccc2)cc1` is “inactive”; for `O=C(C1=C[C@H](c2ccsc2)C[C@H](OCCCCO)O1)N1CCN(Cc2ccc3c(c2)OCO3)CC1` it is “inactive”.
Regarding `CC(C)N1C[C@H](C)[C@@H](CN(C)Cc2ccc(Cl)c(Cl)c2)Oc2c(C(=O)Nc3ccncc3)cccc2C1=O`, the cytotoxicity call is “inactive”.
The same measure for `C[C@@H]1CN([C@H](C)CO)C(=O)c2cc(NC(=O)Nc3ccc(C(F)(F)F)cc3)ccc2O[C@H]1CN(C)C(=O)Nc1cccc2ccccc12`: “inactive”; for `C[C@H]1CN([C@@H](C)CO)C(=O)c2cccc(NC(=O)Nc3ccc(C(F)(F)F)cc3)c2O[C@@H]1CN(C)Cc1ccc(C(F)(F)F)cc1`: “inactive”; for `O=C(Nc1cccnc1)c1nc2ncccn2n1`: “inactive”.
The same measure for `C[C@@H]1CN([C@@H](C)CO)C(=O)Cc2cc(NC(=O)Nc3cccc4ccccc34)ccc2O[C@@H]1CN(C)CC1CCCCC1`: “inactive”; for `C[C@H]1CCCCO[C@H](CN(C)C(=O)c2ccccc2)[C@@H](C)CN([C@@H](C)CO)C(=O)c2cc(NC(=O)c3ccccc3)ccc2O1`: “inactive”.
